Test results as given in the supplement of paper PMC6555819.

Tested on: VDR:RXRa (NR concentration 270 nM, RXRa partner concentration 90 nM)
Experiment: PBM binding z-score (relative to random genomic background probes); higher = stronger binding; sequences stand for … in GC…GCGATTGACAGCGTAGAATGAAGG
Description: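 Protein-binding microarray (Agilent 4x180K custom design, double-stranded 60-nt probes: 5' GC cap, 34-nt variable region, 24-nt constant primer region; full probe sequence given). Purified or IVT nuclear receptor:RXRα heterodimers (3:1 NR:RXRα, mostly 270:90 nM) or homodimers were incubated for 1 h in PBS with 2% milk and no ligand, then detected with Alexa488 antibodies. Fluorescence from o1-orientation probes (~5 replicates averaged) was converted to z-scores against 500 random hg19 background probes. Variable regions are seed direct-repeat (DR0–DR5) sites, all their single-nucleotide variants and half-site ablations.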

| Sequence | PBM binding z-score |
| --- | --- |
| CCTACTGGGCAATTCAGAGGTCATTGATCATATG | 3.49 |
| TCGAGTAGGTTAGGGGCATACAGAATGGCGTCGA | 0.604 |
| TCCAGTAGGTTAGGGGCATTCAGAATGGCGTCGA | 0.702 |
| CCTAGTTGGTCAAGAGGTCACACACCGGATATGA | 4.64 |
| AGAACGAGGGCAACGAGTTGATAGCACGGGTGGC | 5.16 |
| CCGAGTAGGTTATGGGGCATTCCGGCAACGGTGA | -0.216 |
| CGAACTAGGTCAAGGTCAGTGAATCTCCGCACGC | 3.19 |
| TTACCAAGGTGAAAGGACGTTGATGCACGCCTTG | 0.0674 |
| TCATATAGGTAAATGCTAGGTAAAAGTCCGATCT | 0.968 |
| CGAACTAAGTCAAGGACAGTGAATCTCCGCACGC | -0.36 |
| CAAACTAGGTTAAAGGTCAAAGTCGAGCCAACCA | 5.47 |
| CGAACTAGGTCATCCAGGACAGTAAATACATTGA | 4.71 |
| CGTCCACGGTCATAGGAGGTCAGTGAAGACAGAT | 3.27 |
| GCGACTGGGGCAAAGCAGGTTATCATAAGGTTGG | 0.334 |
| ACTAGGAGGCCAAGGGTCACTCAAGATTAGTCCG | 2.98 |
| TGTCAAAGTTCAAAGGCAACGTAAGTATCCACAC | 4.26 |
| TCGAGTAGCTTACCAATGGGGCATTCAGCTTTCT | -0.487 |
| ACTATTAGTCGACTTAGGGCAACCGATACGACGC | -0.299 |
| TCTAGTTGGTCAAAAGTCACACACTCGAAATGCG | 1.21 |
| CGAAGGAGGGCATGAGTTGATAGCAAATGCCGAT | 0.513 |

| Sequence | PBM binding z-score |
| --- | --- |
| TCATATAGGTAAATGTGAAAGTCGAACGATATGA | 0.491 |
| ATAGACAGGTGAGTGAAGGTAACTCAGCTGGACG | 0.0461 |
| TCATATAGGGAATACAGGTGAAAGTCGGCATCTA | 1.11 |
| CGAAGTAGGTCAAGGACAGTGAATCTCCGCACGC | 1.52 |
| GCTCGGAGGACAAAGTCAGAGCTTTGTCCGTAGA | -0.556 |
| TCGGCTAGGTCAGTTGGTCAGCTAACGAGCTGCC | 0.16 |
| AAAACGAGGGCAATGAGTTGATAGCACGGGTGGC | 5.46 |
| ATCGAAAGGTAGTGAGGTGAGTATACAGAAAGGC | -0.165 |
| GCTAGCAGGCCATTTGGGACACTCAATGACGGGC | -0.447 |
| TCTGCTAGGTCAGCTGGTCAGCTAACGAGCTGCC | 0.12 |
| TGATATAGGTAAACAGGTGAAAGTCCGTAAGTTA | 0.405 |
| CGTCCAGGGTCAGAGAGGTCAGTGAATGCCGAGT | 7.46 |
| CGAACTAGGTCATGGACAGGACAGTGAATAGTAA | 2.3 |
| CGTCCAAGGTCAAAGGTCGGTGAAGAGATGACGG | 5.32 |
| ACTAGCAGGCCAAGTTTGGGTCGCTCAAACAAAG | -0.328 |
| TCTCGGAGGACACGATGGTCAGAGCTTTCCAGAG | -0.133 |
| TTACCAAGGTGAGCCGAGGTCGTTGATCCAACTC | 4.51 |
| CGTCCAAGGTCATAGAAGGTCAGTGAAGACAGAT | 6.34 |
| TCATATACGTAAATGCTAGGTGAAAGTCCGATCT | 0.839 |
| TATACAGGGTCAATGGCCAGAGTACGAATGTCGA | 4.05 |
